Results published in paper PMC8159961, “Exploring protein hotspots by optimized fragment pharmacophores” (Nature Communications, 2021).
A number with no mark means an inactive call. How the calls were made is not given here.

Tests used:
Experiment in all cases: primary screen, binary call; higher = more effect of the substance
Factor Xa = Factor Xa (bovine, UniProt P00743); parameters: screenings were carried out in duplicate in one independent experiment; conditions: 200 µM
Experimental: Protease inhibitory assays were performed in transparent microtiter plates in a final volume of 200 µL with the use of chromogenic substrates. The reaction rates in the absence and in the presence of the inhibitor were measured; screenings were carried out in duplicate in one independent experiment and Ki values were determined in triplicate in two independent experiments.

5-HT6 receptor = 5-HT6 receptor (human, UniProt P50406); parameters: hit call from the mean of at least two separate experiments; conditions: 10 µM
5-HT7b receptor = 5-HT7b receptor (human, UniProt P34969); parameters: hit call from the mean of at least two separate experiments; conditions: 10 µM
Sequence of 5-HT7b receptor (P34969 whole entry, looked up): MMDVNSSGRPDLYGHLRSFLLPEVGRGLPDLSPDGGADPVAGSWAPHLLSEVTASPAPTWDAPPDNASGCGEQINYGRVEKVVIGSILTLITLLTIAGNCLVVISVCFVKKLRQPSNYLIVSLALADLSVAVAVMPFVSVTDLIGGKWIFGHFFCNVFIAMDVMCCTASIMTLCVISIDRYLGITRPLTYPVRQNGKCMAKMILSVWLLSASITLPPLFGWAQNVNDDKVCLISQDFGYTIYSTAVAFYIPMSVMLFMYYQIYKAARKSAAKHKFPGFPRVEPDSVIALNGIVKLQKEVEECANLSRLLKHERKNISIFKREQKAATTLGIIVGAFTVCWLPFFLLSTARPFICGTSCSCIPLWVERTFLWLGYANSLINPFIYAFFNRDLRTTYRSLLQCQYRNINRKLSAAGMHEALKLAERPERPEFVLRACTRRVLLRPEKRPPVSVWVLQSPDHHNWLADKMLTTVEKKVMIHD

Sequence of Factor Xa (P00743 41-180 limits assumed): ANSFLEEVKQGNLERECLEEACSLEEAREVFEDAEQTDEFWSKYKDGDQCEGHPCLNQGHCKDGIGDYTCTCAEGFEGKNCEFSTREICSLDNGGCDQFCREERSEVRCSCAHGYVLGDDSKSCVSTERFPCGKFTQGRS
Sequence of Factor Xa (P00743 234-492 limits assumed): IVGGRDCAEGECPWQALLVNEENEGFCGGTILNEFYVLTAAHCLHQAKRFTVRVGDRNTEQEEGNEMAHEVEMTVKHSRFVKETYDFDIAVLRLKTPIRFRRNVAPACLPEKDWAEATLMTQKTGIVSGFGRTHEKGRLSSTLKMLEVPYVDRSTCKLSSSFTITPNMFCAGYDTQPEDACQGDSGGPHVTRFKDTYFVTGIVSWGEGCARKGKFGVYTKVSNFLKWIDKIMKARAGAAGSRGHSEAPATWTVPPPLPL
Sequence of 5-HT6 receptor (P50406 whole entry, looked up): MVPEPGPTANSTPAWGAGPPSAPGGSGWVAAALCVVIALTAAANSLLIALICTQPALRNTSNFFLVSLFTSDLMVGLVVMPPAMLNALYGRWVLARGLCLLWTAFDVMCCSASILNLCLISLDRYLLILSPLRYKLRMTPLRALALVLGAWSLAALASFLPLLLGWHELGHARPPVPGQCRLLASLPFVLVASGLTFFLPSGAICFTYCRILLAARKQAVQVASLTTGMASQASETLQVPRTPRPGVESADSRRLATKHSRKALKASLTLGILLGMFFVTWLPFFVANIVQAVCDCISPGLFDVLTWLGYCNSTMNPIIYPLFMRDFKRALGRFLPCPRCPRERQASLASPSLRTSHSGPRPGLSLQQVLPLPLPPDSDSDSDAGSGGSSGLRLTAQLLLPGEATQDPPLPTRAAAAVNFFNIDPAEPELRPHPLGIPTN

Structure (SMILES) | Factor Xa (Factor Xa) | 5-HT6 (5-HT6 receptor) | 5-HT7 (5-HT7b receptor)
NC1CCc2ccccc21 (stereo not drawn) | 0 | 0 | 0
COc1ccc(CN2CCNCC2)cc1F | 0 | 0 | 0
O=C1CSC(Nc2ccc(F)cc2)=N1 | 0 | 0 | 0
O=C(Nc1ccccc1)C1CC1 | 0 | 0 | 0
Cc1cc(-c2ccccc2)n[nH]1 | 0 | 0 | 0
CCc1ccc(NC2=NCCCS2)cc1 | 0 | 0 | 0
O=C1CCC(=O)N(c2ccccc2)N1 | 0 | 0 | 0
CCCN1C(=O)CC(=O)NC1=S | 0 | 0 | 0
COc1ccccc1CC1CCNCC1.Cl | 1 (active) | 1 (active) | 1 (active)
O=C(c1ccccc1)N1CCC(CO)CC1 | 0 | 0 | 0
CC1CCc2sc(C(=O)O)cc2C1 (stereo not drawn) | 0 | 0 | 0
CCn1cnc2ccccc21 | 0 | 0 | 0
O=C1NC(=O)C2(CCc3ccccc32)N1 (stereo not drawn) | 0 | 0 | 0
Brc1ccc(-c2ccon2)cc1 | 0 | 0 | 0
O=c1ccc2c([nH]1)CCCC2 | 0 | 0 | 0
O=C1CCCc2occc21 | 0 | 0 | 0
O=C1CNCCN1c1ccccc1 | 0 | 0 | 0
Cn1c(N)nc2ccccc21 | 1 (active) | 0 | 0
O=c1[nH]ncc2c1oc1ccccc12 | 0 | 0 | 0
NCC1(c2ccccc2)CCOCC1 | 0 | 0 | 0

Structure (SMILES) | Factor Xa (Factor Xa) | 5-HT6 (5-HT6 receptor) | 5-HT7 (5-HT7b receptor)
O=C(O)C1CCN(c2ncccn2)CC1 | 0 | 0 | 0
N#Cc1ccc(C(=O)N2CCOCC2)cc1 | 0 | 0 | 0
Oc1ccc(-n2cncn2)cc1 | 0 | 0 | 0
Fc1ccc(CC2CCCNC2)cc1 (stereo not drawn) | 0 | 0 | 0
O=C(O)CC1CCC(=O)N1 (stereo not drawn) | 0 | 0 | 0
Cc1cc(C)c2c(=O)[nH]n(C)c2n1 | 0 | 0 | 0
O=C1NC(=O)/C(=C\c2cccs2)N1 | 1 (active) | 0 | 0
N#CC1CCS(=O)(=O)C1 (stereo not drawn) | 0 | 0 | 0
C1=C[C@H]2O[C@@H]1c1ccccc12 | 0 | 0 | 0
Cn1nc(C(F)(F)F)cc1O | 0 | 0 | 0
O=C1CC(CSc2ccc(Cl)cc2)=NN1 | 0 | 0 | 0
O=C(O)c1ccc(CN2CCOCC2)cc1 | 0 | 0 | 0
O=C(c1ccncc1)N1CCNCC1 | 0 | 0 | 0
Nc1ccc(SC(F)F)cc1 | 0 | 0 | 0
Cc1ccc(-c2ccc(O)cc2)cc1 | 0 | 0 | 0
COc1ccccc1C1CCNCC1 | 0 | 1 (active) | 1 (active)
O=C1CCN(c2ccncc2)CC1 | 0 | 0 | 0
Cc1nccn1Cc1cccc(C#N)c1 | 0 | 0 | 0
CS(=O)(=O)c1ccc(N2CCNCC2)cc1 | 0 | 0 | 0
O=C1CCN(c2ccccn2)CC1 | 0 | 0 | 0

Structure (SMILES) | Factor Xa (Factor Xa) | 5-HT6 (5-HT6 receptor) | 5-HT7 (5-HT7b receptor)
CC1C(=O)NC(=O)N1c1ccc(Cl)cc1 (stereo not drawn) | 0 | 0 | 0
Cc1nc(-c2ccccc2)cs1 | 0 | 1 (active) | 0
CC(=O)c1sc(-c2ccc(O)cc2)nc1C | 1 (active) | 1 (active) | 0
Cc1ccc(C)n1Cc1ccccc1Cl | 0 | 0 | 0
Cn1c(CO)nc2ccccc21 | 0 | 0 | 0
Cc1cc(N)no1 | 0 | 0 | 0
Cc1ccc(CCNc2ccccc2)cn1 | 0 | 0 | 0
Fc1ccc2c(C3CCNCC3)c[nH]c2c1 | 0 | 1 (active) | 1 (active)
O=C(O)c1cnc(-c2ccccc2)s1 | 0 | 0 | 0
c1ccc(Nc2nncs2)cc1 | 1 (active) | 0 | 0
COc1ccccc1N1CCNCC1 | 0 | 1 (active) | 1 (active)
COc1cccc(NC2=NCCCCC2)c1 | 0 | 0 | 0
O=C(O)C1CCCN(C(=O)N2CCCC2)C1 (stereo not drawn) | 0 | 0 | 0
CC(CN)N1CCc2sccc2C1 (stereo not drawn) | 0 | 0 | 0
O=C(CN1CCCC1)c1ccccc1Cl | 0 | 0 | 0
Oc1cnc(-c2ccccc2)nc1 | 0 | 0 | 0
CN(C)c1cc(CN)ccn1 | 0 | 0 | 0
CC1(C)OC(=O)c2cc(Br)c(O)cc2O1 | 0 | 1 (active) | 0
